Data reported in PubChem BioAssay (Tox21).
Records with an inconclusive call do not appear. The source made the active and inactive calls. Unless noted, calls follow the shape of the full dose curve.

How the values were obtained:
[1] = molecular target: Nuclear receptor subfamily 1 group I member 3 (Homo sapiens) (UniProt Q14994); test: qHTS assay to identify small molecule agonists of the constitutive androstane receptor (CAR) signaling pathway (AID 1224839; active = well fitted curve in the direction sought with a large enough effect in the repeat runs; an effect the other way counts as inactive or inconclusive; also: series mostly up to about 92 µM; nearly all actives have a fitted effect of over 15% in size)
Sequence of Nuclear receptor subfamily 1 group I member 3 (Homo sapiens) (Q14994 whole entry, looked up): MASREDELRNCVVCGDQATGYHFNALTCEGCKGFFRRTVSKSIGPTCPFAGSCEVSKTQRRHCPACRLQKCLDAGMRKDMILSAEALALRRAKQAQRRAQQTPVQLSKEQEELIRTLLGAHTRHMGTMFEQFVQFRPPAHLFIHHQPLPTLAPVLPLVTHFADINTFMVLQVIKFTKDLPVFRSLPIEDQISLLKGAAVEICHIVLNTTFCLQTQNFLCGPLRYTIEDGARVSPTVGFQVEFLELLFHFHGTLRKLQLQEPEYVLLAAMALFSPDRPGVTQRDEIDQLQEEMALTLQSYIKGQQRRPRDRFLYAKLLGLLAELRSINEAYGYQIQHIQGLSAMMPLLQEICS
How it was run: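 A 15-concentration quantitative screen uses HepG2 cells co-transfected stably with human CAR and CYP2B6-2.2kb reporter. Treatment lasts 24 h with 0.75 uM PK11195 final present; ONE-Glo luminescence is the signal.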

[2] = qHTS assay to identify small molecule antagonists of the estrogen related receptor signaling pathway with the pleiotropic PPARgamma coactivator (PGC) from Tox21 10K library - cell viability counter screen (AID 1224840; active = well fitted cell-killing curve with a large enough effect in the repeat runs, not every such curve was filed as active; also: nearly all actives have a fitted effect of over 40% in size)
How it was run: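 Following seeding of 2,000 PGC/ERR cells/well and 6 hours' incubation, test compounds were delivered in DMSO. The plates then sat 17.5 hours at 37 C before a fluorogenic live-cell protease reagent (CellTiter-Fluor) was read after 30 min.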

[3] = molecular target: Thyrotropin receptor (Homo sapiens) (UniProt P16473); test: qHTS assay to identify small molecule agonists of the thyroid stimulating hormone receptor (TSHR) signaling pathway (AID 1224843); also: nearly all actives have a fitted effect of over 45% in size
Sequence of Thyrotropin receptor (Homo sapiens) (P16473 whole entry, looked up): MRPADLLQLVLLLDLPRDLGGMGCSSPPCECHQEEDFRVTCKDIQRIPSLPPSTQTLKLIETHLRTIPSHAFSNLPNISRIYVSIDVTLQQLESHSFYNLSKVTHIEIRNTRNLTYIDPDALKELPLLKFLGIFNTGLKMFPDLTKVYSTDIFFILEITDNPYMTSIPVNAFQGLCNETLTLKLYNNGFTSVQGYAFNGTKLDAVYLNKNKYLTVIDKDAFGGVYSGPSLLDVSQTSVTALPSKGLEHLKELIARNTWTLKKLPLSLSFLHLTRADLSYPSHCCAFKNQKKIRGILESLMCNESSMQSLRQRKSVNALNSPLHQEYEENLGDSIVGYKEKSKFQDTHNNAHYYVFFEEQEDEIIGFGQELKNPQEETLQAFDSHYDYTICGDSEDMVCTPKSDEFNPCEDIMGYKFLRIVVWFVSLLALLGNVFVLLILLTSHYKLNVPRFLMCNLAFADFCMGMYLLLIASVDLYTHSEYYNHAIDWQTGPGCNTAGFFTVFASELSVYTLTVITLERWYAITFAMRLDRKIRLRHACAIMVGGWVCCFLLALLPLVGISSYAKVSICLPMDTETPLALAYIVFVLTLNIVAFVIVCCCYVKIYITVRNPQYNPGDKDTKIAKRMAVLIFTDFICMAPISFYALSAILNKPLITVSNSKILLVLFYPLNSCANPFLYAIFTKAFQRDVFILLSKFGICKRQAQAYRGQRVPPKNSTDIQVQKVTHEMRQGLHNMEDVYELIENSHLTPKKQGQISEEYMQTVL
How it was run: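 HEK293 cells stably bearing the thyrotropin receptor were plated at 800 cells/well and challenged with compound (30 min, RT). Accumulated cAMP was quantified via cAMP-d2 competing for cryptate-tagged antibody.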

[4] = qHTS assay to identify small molecule agonists of the hypoxia (HIF-1) signaling pathway - cell viability counter screen (AID 1224844); also: nearly all actives have a fitted effect of over 50% in size
How it was run: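 Cells (HRE-bla ME-180, 2,000 per well) sat 5 hrs at 37C, got compound for 17 hrs, were read for CCF4-AM FRET, and were finally lysed with CellTiter-Glo for a 30 min room-temperature luminescence read.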

[5] = qHTS assay to identify small molecule agonists of H2AX (AID 1224845; active = well fitted activation curve with a large enough effect in the signal ratio in the repeat runs, not every such curve was filed as active; the % refers to the signal ratio)
How it was run: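 Phospho-H2AX Ser139 measured by HTRF (ex 320 nm; em 665 and 620 nm) after 24 hr antibody incubation. Compounds, 15 concentrations, 0.76% DMSO, were applied to CHO-K1 cells for 3hr at 37C before lysis.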

[6] = qHTS assay to identify small molecule agonists of the hypoxia (HIF-1) signaling pathway (AID 1224846; active = well fitted activation curve with a large enough effect in the signal ratio in the repeat runs, not every such curve was filed as active; the % refers to the signal ratio)
How it was run: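 A low-serum medium (0.5% dialyzed FBS) holding 2,000 HRE-bla ME-180 cells per well is preincubated for 5 hrs, dosed with compounds by pintool, and kept a further 17 hrs at 37C, 5% CO2 before CCF4-AM FRET detection of beta-lactamase.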

[7] = qHTS assay to identify small molecule agonists of H2AX - cell viability counter screen (AID 1224847); also: top concentration of the series differs between compounds; nearly all actives have a fitted effect of over 30% in size
How it was run: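 We seed wild-type CHO-K1 cells overnight, treat them for 3 hr at 37C with compounds in 15-concentration series, and quantify remaining viability by CellTiter-Glo luminescence.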

[8] = qHTS assay to identify small molecule antagonists of the estrogen related receptor signaling pathway with the pleiotropic PPARgamma coactivator (PGC) from Tox21 10K library (AID 1224841; call rule not given here; also: series mostly up to about 92 µM; actives are mostly falling curves and most rising ones were filed inactive; nearly all actives have a fitted effect of over 50% in size)
How it was run: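 qHTS antagonist format: PGC/ERR cells, 2k/well, compound in DMSO by pin transfer after 6 h attachment, 18 h treatment at 37 C, One-Glo luminescence read at 30 min.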

[9] = qHTS assay to identify small molecule agonists of the estrogen related receptor signaling pathway with the pleiotropic PPARgamma coactivator (PGC) from Tox21 10K library (AID 1224842; active = well fitted curve in the direction sought with a large enough effect in the repeat runs; an effect the other way counts as inactive or inconclusive; also: nearly all actives have a fitted effect of over 15% in size)
How it was run: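 Luminescence from One-Glo (30 min, room temperature) measured after PGC/ERR cells had 18 h at 37 C with pinned compound (23 nL in DMSO). Cells had been seeded at 2,000 per well and pre-incubated 6 h.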

[10] = qHTS assay to identify small molecule antagonists of the estrogen related receptor (ERR) signaling pathway from Tox21 library (AID 1224848; active = well fitted curve in the direction sought with a large enough effect in the repeat runs; an effect the other way counts as inactive or inconclusive; also: nearly all actives have a fitted effect of over 50% in size)
How it was run: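 Reading was by luminescence 30 min after ONE-Glo addition. Before that, ERR cells at 2,000 per well had rested 6 h at 37 C/5% CO2 and then received pin-tooled compounds in DMSO for 18 h at 37 C.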
% is scaled to controls: 0 for no effect and ±100 for the full control effect.

CC(C)(C)c1ccc(C=O)cc1
inactive: Potency [1] | outcome [2] | outcome [3] | outcome [4] | outcome [5] | outcome [6] | Potency [7]

CCCCOC(=O)[C@@H](C)Oc1ccc(Oc2ccc(C(F)(F)F)cn2)cc1
inactive: Potency [1] | outcome [2] | outcome [4] | outcome [5] | outcome [6]

O=CO
inactive: activation [1] -3.71% [at 8.39 µM] | viability change, negative = cytotoxic [2] -0.178% [at 8.39 µM] | activity, negative = inhibition [8] 4.47% [at 8.39 µM] | activation [9] -0.64% [at 8.39 µM] | activity change, negative = cytotoxicity [4] -0.151% [at 6.97 µM] | activation (H2AX phosphorylation) [5] 0.0105% [at 14 µM] | activation [6] -0.756% [at 7.01 µM] | activity change, negative = cytotoxicity [7] 0.103% [at 14 µM]

C/C=C(\C)C(=O)OCC/C=C\CC
inactive: Potency [1] | outcome [2] | outcome [3] | outcome [4] | outcome [5] | outcome [6] | Potency [7]

Nc1nc(=O)n([C@@H]2O[C@H](CO)[C@@H](O)[C@@H]2F)cc1I
inactive: Potency [1] | outcome [2] | outcome [3] | outcome [5] | Potency [7]

NS(=O)(=O)c1cc2c(cc1Cl)NC(CC1CCCC1)NS2(=O)=O (configuration not stated)
inactive: Potency [1] | outcome [2] | outcome [3] | outcome [4] | outcome [5] | Potency [7]

CCCCCCCCCOCC1CO1 (configuration not stated)
inactive: Potency [1] | outcome [2] | Potency [8] | outcome [9] | outcome [3] | outcome [4] | outcome [5] | outcome [6] | Potency [7] | Potency [10]

CC(C)C(=O)Nc1cccc(C(F)(F)F)c1
inactive: Potency [1] | outcome [2] | Potency [8] | outcome [9] | outcome [4] | outcome [5] | outcome [6] | Potency [7] | Potency [10]

CC(C)(CO)[C@@H](O)C(=O)NCCCO
inactive: Potency [1] | outcome [2] | Potency [8] | outcome [9] | outcome [3] | outcome [4] | outcome [5] | Potency [7]

Cc1cccc(C(=O)O)c1[N+](=O)[O-]
inactive: Potency [1] | outcome [2] | outcome [3] | outcome [4] | outcome [5] | outcome [6] | Potency [7]

Cc1ccccc1C(=O)N1CC/C(=N\OS(=O)(=O)O)c2ccc(Cl)cc21
inactive: Potency [1] | outcome [2] | outcome [9] | outcome [3] | outcome [4] | outcome [6] | Potency [7] | Potency [10]

O=C(O)C(=O)Nc1cccc(-c2nn[nH]n2)c1
inactive: Potency [1] | outcome [2] | outcome [3] | outcome [4] | outcome [5] | outcome [6] | Potency [7]

C=CCOC(=O)c1ccc(C(=O)OCC=C)c(C(=O)OCC=C)c1
inactive: Potency [1] | outcome [2] | Potency [8] | outcome [9] | outcome [3] | outcome [4] | outcome [5] | outcome [6] | Potency [7] | Potency [10]

CCCCOC(=O)C(=O)OCCCC
inactive: Potency [1] | outcome [2] | Potency [8] | outcome [9] | outcome [4] | outcome [5] | outcome [6] | Potency [7]

F[Si-2](F)(F)(F)(F)F
inactive: Potency [1] | outcome [2] | Potency [8] | outcome [9] | outcome [4] | outcome [5] | outcome [6] | Potency [7] | Potency [10]

Cc1cccc(NC(=S)N(C)C)c1
inactive: Potency [1] | outcome [2] | Potency [8] | outcome [9] | outcome [3] | outcome [4] | outcome [5]

C[C@@H]1C[C@H]2[C@@H]3C[C@H](F)C4=CC(=O)C=C[C@]4(C)[C@@]3(F)[C@@H](O)C[C@]2(C)[C@@]1(O)C(=O)CO
inactive: Potency [1] | outcome [2] | Potency [8] | outcome [9] | outcome [3] | outcome [4] | outcome [5] | outcome [6] | Potency [7]

Nc1c(NC/C=C\COc2cc(CN3CCCCC3)ccn2)c(=O)c1=O
inactive: activation [1] 4% [at 19 µM] | viability change, negative = cytotoxic [2] 8.26% [at 19 µM] | activation [3] 2.1% [at 19 µM] | activity change, negative = cytotoxicity [4] 1.18% [at 15.8 µM] | activation (H2AX phosphorylation) [5] -1.81% [at 31.6 µM] | activation [6] 0.659% [at 15.8 µM] | activity change, negative = cytotoxicity [7] 2.48% [at 31.6 µM]

O=C1c2ccccc2-c2ccccc21
inactive: Potency [1] | outcome [2] | Potency [8] | outcome [9] | outcome [3] | outcome [4] | outcome [5] | Potency [7] | Potency [10]

CCCCC(CC)CNC(=O)CC(C)OC(=O)CCC(=O)O (configuration not stated)
inactive: Potency [1] | outcome [2] | Potency [8] | outcome [3] | outcome [4] | outcome [5] | Potency [7] | Potency [10]

Nc1ccc(S(=O)(=O)Nc2ccccn2)cc1
inactive: Potency [1] | outcome [2] | outcome [3] | outcome [4] | outcome [5] | Potency [7]

O=C(/C=C/c1ccccc1)NCCO
inactive: Potency [1] | outcome [2] | outcome [3] | outcome [4] | outcome [5] | Potency [7]

CO[Si](CCCCl)(OC)OC
inactive: Potency [1] | outcome [2] | outcome [4] | outcome [5] | outcome [6]

CC(=O)OC[C@H]1O[C@@H](OC(C)=O)[C@H](OC(C)=O)[C@@H]1OC(C)=O
inactive: Potency [1] | outcome [2] | Potency [8] | outcome [9] | outcome [3] | outcome [4] | outcome [5] | outcome [6] | Potency [7] | Potency [10]

CC(=O)N1CCN(c2ccc(O)cc2)CC1
inactive: Potency [1] | outcome [2] | outcome [3] | outcome [4] | outcome [6] | Potency [7]
